# Values joined by “and” are separate entries in the source; they are usually repeats but may differ in a detail not shown here. Identical values can stand only once. Screen size: about 5,500 compounds; about 2,000 (36%) were called active. Another 18% or so got no clear call; they are omitted. This is one part of the list. A number with no mark means an inactive call. Rule as the data show it: active = normalized growth mostly below about 0.91 (no sharp cut-off); inconclusive = no clear call, values can overlap the other calls; inactive = mostly above about 0.92.
# Assay: chemical genetic growth profiling, strain panel (AID 1159580);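 also: tested at 20 µM; growth read once vehicle control cultures reached saturation at 30 °C; 1 = growth at the plate median or of vehicle wells; lower values mean less growth of the strain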
# Conditions: S. cerevisiae deletion strains, growth OD
smiles,measurement,setting,value
COc1cc(C)c(C(=O)Oc2cc(C)c(C(=O)O)c(O)c2C)c(OC)c1C,normalized growth,"locus YAL021C, strain ccr4, active compounds read low",1.01
same,normalized growth,"locus YAL026C, strain drs2, active compounds read low",0.965
same,normalized growth,"locus YAL030W, strain snc1, active compounds read low",0.994
same,normalized growth,"locus YBL061C, strain skt5, active compounds read low",0.987
same,normalized growth,"locus YBR009C, strain hhf1, active compounds read low",0.91
same,normalized growth,"locus YBR021W, strain FUR4, active compounds read low",0.995
same,normalized growth,"locus YBR023C, strain chs3, active compounds read low",0.983
same,normalized growth,"locus YBR171W, strain sec66, active compounds read low",0.969
same,normalized growth,"locus YBR229C, strain ROT2, active compounds read low",0.993
same,normalized growth,"locus YBR231C, strain swc5, active compounds read low",0.98
same,normalized growth,"locus YBR279W, strain paf1, active compounds read low",0.995
same,normalized growth,"locus YCL011C, strain gbp2, active compounds read low",0.968
same,normalized growth,"locus YCL016C, strain dcc1, active compounds read low",0.986
same,normalized growth,"locus YCL029C, strain bik1, active compounds read low",1.02
same,normalized growth,"locus YCL061C, strain MRC1, active compounds read low",0.974
same,normalized growth,"locus YCL069W, strain vba3, active compounds read low",0.976
same,normalized growth,"locus YCR088W, strain abp1, active compounds read low",0.994
same,normalized growth,"locus YDL005C, strain med2, active compounds read low",0.992
same,normalized growth,"locus YDL035C, strain GPR1, active compounds read low",0.991
same,normalized growth,"locus YDL040C, strain nat1, active compounds read low",0.974
same,normalized growth,"locus YDL074C, strain BRE1, active compounds read low",0.982
same,normalized growth,"locus YDL101C, strain DUN1, active compounds read low",1.02
same,normalized growth,"locus YDL134C, strain PPH21, active compounds read low",1.02
same,normalized growth,"locus YDL185W, strain tfp1, active compounds read low",1.02
same,normalized growth,"locus YDL192W, strain arf1, active compounds read low",1
same,normalized growth,"locus YDR001C, strain nth1, active compounds read low",0.972
same,normalized growth,"locus YDR069C, strain doa4, active compounds read low",0.993
same,normalized growth,"locus YDR101C, strain arx1, active compounds read low",1.01
same,normalized growth,"locus YDR137W, strain rgp1, active compounds read low",0.906
same,normalized growth,"locus YDR159W, strain sac3, active compounds read low",0.89
same,normalized growth,"locus YDR162C, strain NBP2, active compounds read low",0.98
same,normalized growth,"locus YDR195W, strain ref2",0.966
same,normalized growth,"locus YDR297W, strain sur2, active compounds read low",0.988
same,normalized growth,"locus YDR318W, strain mcm21, active compounds read low",1
same,normalized growth,"locus YDR334W, strain swr1, active compounds read low",1
same,normalized growth,"locus YDR335W, strain msn5, active compounds read low",0.993
same,normalized growth,"locus YDR388W, active compounds read low",1.01
same,normalized growth,"locus YDR392W, strain spt3, active compounds read low",0.479 (active)
same,normalized growth,"locus YDR502C, strain sam2, active compounds read low",1
same,normalized growth,"locus YEL003W, strain gim4, active compounds read low",0.968
same,normalized growth,"locus YEL037C, strain rad23, active compounds read low",0.982
same,normalized growth,"locus YEL061C, strain CIN8 (second series), active compounds read low",0.982
same,normalized growth,"locus YEL061C, strain CIN8, active compounds read low",1
same,normalized growth,"locus YER015W, strain faa2, active compounds read low",0.99
same,normalized growth,"locus YER016W, strain bim1, active compounds read low",0.984
same,normalized growth,"locus YER110C, active compounds read low",1.02
same,normalized growth,"locus YER111C, strain swi4, active compounds read low",0.97
same,normalized growth,"locus YER155C, strain BEM2 (second series), active compounds read low",0.708 (active)
same,normalized growth,"locus YER155C, strain BEM2, active compounds read low",1
same,normalized growth,"locus YER167W, strain BCK2, active compounds read low",0.999
same,normalized growth,"locus YFR010W, strain ubp6, active compounds read low",0.991
same,normalized growth,"locus YGL078C, strain dbp3, active compounds read low",0.986
same,normalized growth,"locus YGL086W, strain mad1, active compounds read low",1.02
same,normalized growth,"locus YGL167C, strain pmr1, active compounds read low",0.964
same,normalized growth,"locus YGL173C, strain kem1, active compounds read low",0.975
same,normalized growth,"locus YGL227W, strain vid30, active compounds read low",0.969
same,normalized growth,"locus YGL240W, strain doc1, active compounds read low",0.941
same,normalized growth,"locus YGL248W, strain PDE1, active compounds read low",1.01
same,normalized growth,"locus YGL253W, strain hxk2, active compounds read low",0.949
same,normalized growth,"locus YGR078C, strain PAC10, active compounds read low",0.992
same,normalized growth,"locus YGR135W, strain pre9, active compounds read low",1
same,normalized growth,"locus YGR252W, strain gcn5, active compounds read low",0.905
same,normalized growth,"locus YHR013C, strain ard1, active compounds read low",0.887
same,normalized growth,"locus YHR027C, strain rpn1, active compounds read low",1
same,normalized growth,"locus YHR030C, strain SLT2, active compounds read low",1.02 and 0.932
same,normalized growth,"locus YHR079C, strain IRE1 (second series), active compounds read low",1.02
same,normalized growth,"locus YHR079C, strain IRE1, active compounds read low",0.845 (active)
same,normalized growth,"locus YHR094C, strain hxt1, active compounds read low",1.01
same,normalized growth,"locus YHR129C, strain ARP1, active compounds read low",1.01
same,normalized growth,"locus YHR142W, strain chs7, active compounds read low",0.994
same,normalized growth,"locus YHR200W, strain rpn10, active compounds read low",1
same,normalized growth,"locus YIL066C, strain RNR3, active compounds read low",1
same,normalized growth,"locus YIL073C, strain SPO22, active compounds read low",1.06
same,normalized growth,"locus YIL125W, strain kgd1, active compounds read low",0.996
same,normalized growth,"locus YIR030C, strain dcg1, active compounds read low",1.01
same,normalized growth,"locus YJL092W, strain hpr5, active compounds read low",0.983
same,normalized growth,"locus YJL095W, strain BCK1 (second series), active compounds read low",0.988
same,normalized growth,"locus YJL095W, strain BCK1, active compounds read low",0.998 and 0.884
same,normalized growth,"locus YJL115W, strain asf1, active compounds read low",0.991
same,normalized growth,"locus YJL129C, strain trk1, active compounds read low",0.867 (active)
same,normalized growth,"locus YJL134W, strain LCB3, active compounds read low",1.01
same,normalized growth,"locus YJL154C, strain vps35, active compounds read low",0.979
same,normalized growth,"locus YJL164C, strain tpk1, active compounds read low",0.993
same,normalized growth,"locus YJL166W, strain qcr8, active compounds read low",0.953
same,normalized growth,"locus YJL168C, strain set2, active compounds read low",1
same,normalized growth,"locus YJL187C, strain SWE1 (second series), active compounds read low",1.03
same,normalized growth,"locus YJL187C, strain SWE1, active compounds read low",0.993
same,normalized growth,"locus YJR043C, strain POL32, active compounds read low",0.998
same,normalized growth,"locus YJR066W, strain TOR1, active compounds read low",0.975
same,normalized growth,"locus YJR075W, strain HOC1, active compounds read low",1.01
same,normalized growth,"locus YKL009W, strain mrt4, active compounds read low",0.992
same,normalized growth,"locus YKL068W, active compounds read low",1
same,normalized growth,"locus YKL085W, strain MDH1 (second series), active compounds read low",0.995
same,normalized growth,"locus YKL085W, strain MDH1, active compounds read low",0.995
same,normalized growth,"locus YKL160W, strain elf1, active compounds read low",0.991
same,normalized growth,"locus YKL190W, strain CNB1, active compounds read low",1.01
same,normalized growth,"locus YKR001C, strain vps1, active compounds read low",0.956
same,normalized growth,"locus YKR026C, strain gcn3, active compounds read low",0.979
same,normalized growth,"locus YKR091W, strain srl3, active compounds read low",0.981
same,normalized growth,"locus YLL001W, strain dnm1, active compounds read low",1
same,normalized growth,"locus YLL026W, active compounds read low",0.968
same,normalized growth,"locus YLL041C, strain sdh2, active compounds read low",0.982
same,normalized growth,"locus YLR027C, strain aat2, active compounds read low",0.991
same,normalized growth,"locus YLR039C, strain RIC1, active compounds read low",1.03
same,normalized growth,"locus YLR058C, strain SHM2, active compounds read low",1.01
same,normalized growth,"locus YLR102C, strain apc9, active compounds read low",1.02
same,normalized growth,"locus YLR113W, strain HOG1, active compounds read low",0.557 (active)
same,normalized growth,"locus YLR221C, strain rsa3, active compounds read low",1.01
same,normalized growth,"locus YLR258W, strain gsy2, active compounds read low",0.947
same,normalized growth,"locus YLR262C, strain YPT6 (second series), active compounds read low",0.943
same,normalized growth,"locus YLR262C, strain YPT6, active compounds read low",1.03
same,normalized growth,"locus YLR268W, strain sec22, active compounds read low",1.03
same,normalized growth,"locus YLR320W, strain mms22, active compounds read low",0.859 (active)
same,normalized growth,"locus YLR330W, strain CHS5, active compounds read low",1.01
same,normalized growth,"locus YLR342W, strain FKS1 (second series), active compounds read low",0.985
same,normalized growth,"locus YLR342W, strain FKS1, active compounds read low",0.978
same,normalized growth,"locus YLR357W, strain rsc2, active compounds read low",0.94
same,normalized growth,"locus YLR370C, strain arc18, active compounds read low",0.999
same,normalized growth,"locus YLR371W, strain rom2, active compounds read low",1.02
same,normalized growth,"locus YLR384C, strain iki3, active compounds read low",0.992
same,normalized growth,"locus YLR418C, strain cdc73, active compounds read low",0.859
same,normalized growth,"locus YML016C, strain PPZ1, active compounds read low",1.01
same,normalized growth,"locus YML032C, strain rad52, active compounds read low",0.985
same,normalized growth,"locus YML120C, strain ndi1, active compounds read low",0.971
same,normalized growth,"locus YML124C, strain tub3, active compounds read low",1.01
same,normalized growth,"locus YMR058W, strain fet3, active compounds read low",0.984
same,normalized growth,"locus YMR078C, strain ctf18, active compounds read low",1
same,normalized growth,"locus YMR125W, strain sto1, active compounds read low",0.912
same,normalized growth,"locus YMR129W, active compounds read low",0.97
same,normalized growth,"locus YMR205C, strain PFK2, active compounds read low",0.852 (active)
same,normalized growth,"locus YMR223W, strain ubp8, active compounds read low",0.994
same,normalized growth,"locus YMR231W, strain pep5, active compounds read low",0.988
same,normalized growth,"locus YMR307W, strain GAS1, active compounds read low",0.978
same,normalized growth,"locus YNL067W, strain RPL9B, active compounds read low",1.04
same,normalized growth,"locus YNL071W, strain lat1, active compounds read low",0.869 (active)
same,normalized growth,"locus YNL128W, strain TEP1, active compounds read low",1.03
same,normalized growth,"locus YNL153C, strain GIM3, active compounds read low",1.01
same,normalized growth,"locus YNL183C, strain NPR1, active compounds read low",0.955
same,normalized growth,"locus YNL209W, strain ssb2, active compounds read low",1
same,normalized growth,"locus YNL233W, strain BNI4, active compounds read low",1
same,normalized growth,"locus YNL248C, strain rpa49, active compounds read low",1.01
same,normalized growth,"locus YNL250W, strain rad50, active compounds read low",1.03
same,normalized growth,"locus YNL271C, strain bni1, active compounds read low",1.01
same,normalized growth,"locus YNL298W, strain CLA4, active compounds read low",0.934
same,normalized growth,"locus YNL307C, strain MCK1, active compounds read low",1
same,normalized growth,"locus YNL322C, strain KRE1 (second series), active compounds read low",0.996
same,normalized growth,"locus YNL322C, strain KRE1, active compounds read low",1
same,normalized growth,"locus YNR049C, strain mso1, active compounds read low",0.978
same,normalized growth,"locus YNR052C, strain pop2, active compounds read low",1
same,normalized growth,"locus YOL012C, strain htz1",1.06
same,normalized growth,"locus YOL147C, strain pex11, active compounds read low",1.01
same,normalized growth,"locus YOR001W, strain rrp6, active compounds read low",0.989
same,normalized growth,"locus YOR061W, strain CKA2, active compounds read low",1.01
same,normalized growth,"locus YOR069W, strain VPS5, active compounds read low",1.02
same,normalized growth,"locus YOR070C, strain gyp1, active compounds read low",0.983
same,normalized growth,"locus YOR080W, strain dia2, active compounds read low",0.997
same,normalized growth,"locus YOR083W, strain WHI5, active compounds read low",1.03
same,normalized growth,"locus YOR106W, strain vam3, active compounds read low",1
same,normalized growth,"locus YOR136W, strain idh2, active compounds read low",1.02
same,normalized growth,"locus YOR144C, strain elg1, active compounds read low",1.01
same,normalized growth,"locus YOR184W, strain ser1, active compounds read low",0.986
same,normalized growth,"locus YOR231W, strain MKK1, active compounds read low",0.777 (active)
same,normalized growth,"locus YOR265W, strain rbl2, active compounds read low",0.992
same,normalized growth,"locus YOR270C, strain vph1, active compounds read low",0.928
same,normalized growth,"locus YOR290C, strain snf2, active compounds read low",0.931
same,normalized growth,"locus YOR316C, strain cot1, active compounds read low",1.01
same,normalized growth,"locus YPL051W, strain arl3, active compounds read low",1
same,normalized growth,"locus YPL055C, strain LGE1, active compounds read low",1.01
same,normalized growth,"locus YPL078C, strain atp4, active compounds read low",0.986
same,normalized growth,"locus YPL106C, strain sse1, active compounds read low",0.974
same,normalized growth,"locus YPL240C, strain hsp82, active compounds read low",0.979
same,normalized growth,"locus YPL241C, strain CIN2, active compounds read low",0.995
same,normalized growth,"locus YPL256C, strain CLN2, active compounds read low",0.917
same,normalized growth,"locus YPR119W, strain clb2, active compounds read low",1.01
same,normalized growth,"locus YPR141C, strain kar3, active compounds read low",1.03
same,normalized growth,"locus YPR163C, strain tif3, active compounds read low",1.01
same,normalized growth,"locus YPR167C, strain met16, active compounds read low",1.01
same,normalized growth,"strain wtn01, active compounds read low",1.04

# — PubChem BioAssay AID1159580 (chemical genetic matrix, 2015)
